dFosB act-1: activators of mouse delta FosB homodimer; purified delta FosB, TAMRA-CDK5 oligo fluorescence polarization; percent of positive-control signal above neutral wells; activation, % at 25 µM; 340,000 compounds, 0.99% hits;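 active = mean activation above about 17%, with every replicate also reaching it, limit read from the data, passing the limit was not always enough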
Target sequence (P13346 whole entry, looked up): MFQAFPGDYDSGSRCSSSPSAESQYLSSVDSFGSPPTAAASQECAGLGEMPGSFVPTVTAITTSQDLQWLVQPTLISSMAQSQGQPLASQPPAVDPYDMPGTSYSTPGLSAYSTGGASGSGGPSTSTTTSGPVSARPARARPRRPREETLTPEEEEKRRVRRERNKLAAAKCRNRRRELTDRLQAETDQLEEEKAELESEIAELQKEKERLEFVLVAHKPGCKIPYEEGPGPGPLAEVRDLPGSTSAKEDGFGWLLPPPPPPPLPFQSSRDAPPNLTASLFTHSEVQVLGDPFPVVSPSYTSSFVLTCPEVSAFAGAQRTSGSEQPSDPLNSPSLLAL
CFTR F508del cor: CFTR F508del correction in bronchial cells; CFBE cells, YFP halide quenching; stimulated with forskolin plus potentiator P3; % fluorescence drop versus neutral controls; activity (quench increase), % at 7.58 µM; 350,000 compounds, 0.36% hits; AID 720511;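 active = mean added fluorescence quench of at least 8% versus neutral control, with both replicates also reaching 8%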;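 note: cells transiently co-express mutant CFTR-F508del with the halide-sensitive YFP; corrector assay measuring rescue of mutant channel to the surface after 24 h compound exposure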
Glyco luc inh: N-linked glycosylation inhibition; AID 588692; 360,000 compounds, 0.23% hits; reporter increase, % at 12.5 µM; D54 ERlucT glycosylation luciferase reporter, 24 h; percent of 100 nM tunicamycin response;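 active = mean luciferase reporter signal, scaled so untreated is 0 and the glycosylation-blocking control 100, at or above a set limit in every replicate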;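 note: luciferase carries N-glycosylation sites so blocking glycosylation raises the light; 0% = median of neutral control wells and 100% = median of 100 nM tunicamycin wells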
PvdQ inh: blocks Pseudomonas aeruginosa PvdQ acylase activity. purified PvdQ acylase, fluorescence plate reader. inhibition, % at 10 µM. 340,000 compounds, 0.063% hits; in the data active = inhibition above about 30%, passing the limit was not always enough;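 note: 0% = vehicle neutral wells and 100% = reference inhibitor wells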
RAD52 anneal inh: inhibitors of human RAD52 DNA annealing. P43351. recombinant RAD52 DNA annealing, FRET fluorescence. inhibition, % at 18.7 µM. 360,000 compounds, 0.46% hits. AID 651710;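 active = every replicate showing at least 50% inhibition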
RAD54 branch: RAD54 (human) branch migration inhibition; Q92698; RAD54 Holliday junction branch migration, FAM/BHQ fluorescence; inhibition, % at 10.4 µM; 360,000 compounds, 0.14% hits; AID 602329;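 active = mean normalized replicate activity at least 40 and at least half of replicates scoring 40 or more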;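 note: 0% = median of neutral control wells and 100% = median of positive control wells; inhibitors cause a drop in the FAM fluorescence signal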
dFosB act-2: enhances mouse delta FosB homodimer binding to DNA; AID 588690; activation, % at 24.9 µM; purified delta FosB, TAMRA-CDK5 oligo fluorescence polarization; normalised: neutral wells 0, positive control 100; shares compounds with dFosB act-1; 2,400 tested, under 10 active;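 active = highest replicate activation at or above 34% and every replicate reaching that threshold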;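 note: higher polarization means more probe DNA bound by delta FosB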
Numbers without * were called inactive; . = not tested or not shown. An excerpt weighted towards active compounds, which were near 1.5% of everything screened.

SMILES	dFosB act-1	CFTR F508del cor	Glyco luc inh	PvdQ inh	RAD52 anneal inh	RAD54 branch	dFosB act-2
O=C(C[C@H]1C[C@@H]2c3cc(NC(=O)c4cccnc4)ccc3O[C@@H]2[C@@H](CO)O1)NCc1ccccn1	.	-0.9	.	.	1.0	-15.8	.
O=C(Nc1ncn[nH]1)c1cc(S(=O)(=O)Nc2cccc(C(F)(F)F)c2)ccc1Cl	57.5*	-1.7	-0.8	-18.8	-9.9	.	0.9
O=C(NC1=NCCS1)c1cc(-c2cccc(Br)c2)nc2ccccc12	31.0*	.	-8.0	-15.6	.	.	1.0
COc1cc(-c2cc(C(=O)Nc3cc(S(=O)(=O)N4CCOCC4)ccc3C)c3ccccc3n2)cc(OC)c1OC	43.5*	-1.7	-8.4	11.2	-4.3	13.9	2.3
CC1CC(C)CN(S(=O)(=O)c2ccc(C(=O)Nc3sccc3C(N)=O)cc2)C1 (stereo unspecified)	28.6*	3.2	7.0	-9.9	-16.2	0.5	1.9
CCOC(=O)/C=C/C(=O)Nc1ccc(S(=O)(=O)Nc2c(C)cc(C)cc2C)cc1	19.9*	.	-3.6	-3.6	-3.1	.	6.2
COCCCNC(=O)c1cc2c(-c3cccc(OC)c3)nn(C)c2s1	-57.0	2.5	3.7	-21.1	17.2	12.4	.
C[C@H](CO)N1C[C@H](C)[C@@H](CN(C)Cc2ccc(-c3ccccc3)cc2)Oc2ccc(N(C)C)cc2C1=O	.	-1.1	.	.	3.8	-9.4	.
CCN(CC)S(=O)(=O)c1ccc(Cl)c(NC(=O)c2cc(Cl)cc(Cl)c2)c1	53.5*	1.3	0.2	-19.4	-18.9	.	0.0
CCCNC(=O)N[C@@H]1C=C[C@@H](CC(=O)NC2CCCCC2)O[C@@H]1CO	.	3.6	.	.	-0.9	1.9	.
COc1cccc(C2c3c(oc4cc(C)c(C)cc4c3=O)C(=O)N2CCCN(C)C)c1 (stereo unspecified)	38.3*	.	-1.6	-5.5	.	17.9	4.0
C[C@@H]1CN([C@@H](C)CO)C(=O)Cc2cc(NC(=O)NC3CCCCC3)ccc2O[C@H]1CN(C)C(=O)Nc1cccc2ccccc12	.	-0.7	.	.	13.1	15.0	.
COc1ccc(-c2cc(C(=O)Nc3ccccc3N3CCOCC3)c3ccccc3n2)cc1OC	26.8*	-1.3	-8.6	-5.1	2.6	1.6	-1.0
Cc1ccc(S(=O)(=O)N2CCCCC2)cc1NC(=O)c1c(-c2ccccc2)noc1C	18.1*	0.8	1.3	-5.5	-1.8	-15.9	4.8
CC(=O)Nc1ccc(NC(=O)CNC(=O)c2sc3ccccc3c2Cl)cc1	42.1*	-0.1	0.9	-16.4	-12.2	-3.1	1.4
Cc1cc(C)cc(C(=O)Nc2ccc(NC(=O)c3cccs3)cc2)c1	24.7*	2.9	.	-0.5	-9.7	-10.4	3.9
NC(=O)C1CCN(C(=O)c2ccc3c(=O)n(Cc4ccco4)c(SCC(=O)c4ccccc4)nc3c2)CC1	36.2*	0.0	0.5	12.2	-12.0	-3.9	1.8
Cc1ccccc1C(=O)Nc1cccc(NC(=S)NC(=O)c2cccs2)c1	50.2*	.	1.9	-14.1	.	0.6	0.0
CCCN1[C@@H]2c3ccc(-c4cccnc4)c(=O)n3C[C@@H]2[C@@H](CO)[C@@H]1C(=O)NC1CCCC1	.	4.1	.	.	-10.4	.	.
Cc1nn(C)cc1NC(=O)C[C@@H]1CC[C@@H]2[C@@H](COc3ccc(NC(=O)Nc4cccc(Cl)c4)cc3C(=O)N2C)O1	.	-0.2	.	.	-11.8	3.7	.
CC(=O)c1ccc(NC(=O)c2cccc(N3C(=O)c4ccccc4C3=O)c2)cc1	78.1*	.	1.2	9.4	.	10.5	1.0
CCCNC(=O)N1CC2(C1)CN(C(=O)CC1CC1)[C@H](CO)c1[nH]c3cc(OC)ccc3c12	.	-0.6	.	.	.	.	.
CCOC(=O)c1c(C)[nH]c(C)c1C(=O)CSc1nnc(-c2cc(OC)c(OC)c(OC)c2)o1	33.0*	.	1.1	-12.7	.	3.6	4.9
O=C(Nc1cccnc1)c1cc(-c2cccnc2)nc2ccc(Br)cc12	-22.3	-0.2	7.0	-9.0	-14.2	.	.
Cc1noc(C)c1S(=O)(=O)N(C)C[C@@H]1Oc2ccc(NC(=O)Nc3ccc(C(F)(F)F)cc3)cc2CC(=O)N([C@H](C)CO)C[C@H]1C	.	2.1	.	.	.	7.1	.
CCSc1ccc(C(=O)Nc2cccc(C)n2)cc1[N+](=O)[O-]	7.4	.	-2.1	-4.8	.	.	.
